Experimental data from PubChem BioAssay AID1159580 (chemical genetic matrix, 2015).
Screen size: about 5,500 compounds; about 2,000 (36%) were called active. Roughly 18% stayed inconclusive and do not appear here. Rule as the data show it: active = normalized growth mostly below about 0.91 (no sharp cut-off); inconclusive = no clear call, values can overlap the other calls; inactive = mostly above about 0.92. The list shows a part of the results.

Assay: chemical genetic growth profiling, strain panel (AID 1159580);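 also: tested at 20 µM; growth read once vehicle control cultures reached saturation at 30 °C; 1 = growth at the plate median or of vehicle wells; lower values mean less growth of the strain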
Settings: S. cerevisiae deletion strains, growth OD

Measured: normalized growth

CCn1nc(C)cc1C(=O)Sc1cccc(Br)c1
inactive: locus YAR019C, strain CDC15, active compounds read low 0.917 | locus YBL105C, strain PKC1, active compounds read low 0.934 | locus YBR135W, strain CKS1, active compounds read low 0.91 | locus YBR136W, strain MEC1, active compounds read low 0.942 | locus YBR160W, strain CDC28, active compounds read low 0.924 | locus YDL017W, strain CDC7, active compounds read low 0.935 | locus YDL028C, strain MPS1, active compounds read low 0.924 | locus YDL101C, strain DUN1, active compounds read low 0.951 | locus YDL108W, strain KIN28, active compounds read low 0.93 | locus YDL132W, strain cdc53, active compounds read low 0.922 | locus YDL214C, strain PRR2, active compounds read low 0.706 | locus YDR052C, strain DBF4, active compounds read low 0.971 | locus YDR054C, strain cdc34, active compounds read low 0.885 | locus YDR226W, strain ADK1, active compounds read low 0.925 | locus YER133W, strain GLC7, active compounds read low 0.784 | locus YFL029C, strain CAK1, active compounds read low 0.904 | locus YFR003C, strain YPI1, active compounds read low 0.932 | locus YFR028C, strain CDC14, active compounds read low 0.933 | locus YGR040W, strain KSS1, active compounds read low 0.747 | locus YGR052W, strain FMP48, active compounds read low 0.725 | locus YHR082C, strain KSP1, active compounds read low 0.626 | locus YIL147C, strain SLN1, active compounds read low 0.933 | locus YJL095W, strain BCK1, active compounds read low 0.551 | locus YJL128C, strain PBS2, active compounds read low 0.913 | locus YJR016C, strain ILV3, active compounds read low 0.921 | locus YJR066W, strain TOR1, active compounds read low 0.543 | locus YKL048C, strain ELM1, active compounds read low 0.924 | locus YKL101W, strain HSL1, active compounds read low 0.786 | locus YKL193C, strain SDS22, active compounds read low 0.927 | locus YKL203C, strain TOR2, active compounds read low 0.746 | locus YML070W, strain DAK1, active compounds read low 0.727 | locus YMR001C, strain CDC5, active compounds read low 0.904 | locus YMR205C, strain PFK2 (second series), active compounds read low 0.819 | locus YMR277W, strain FCP1, active compounds read low 0.914 | locus YNL006W, strain LST8, active compounds read low 0.917 | locus YNL161W, strain CBK1, active compounds read low 0.937 | locus YNL183C, strain NPR1, active compounds read low 0.629 | locus YNL207W, strain RIO2, active compounds read low 0.918 | locus YNL222W, strain SSU72, active compounds read low 0.917 | locus YOL078W, strain AVO1, active compounds read low 0.91 | locus YOL136C, strain PFK27, active compounds read low 0.701 | locus YOR119C, strain RIO1, active compounds read low 0.741 | locus YOR329C, strain SCD5, active compounds read low 0.935 | locus YPL204W, strain HRR25, active compounds read low 0.676 | locus YPL209C, strain IPL1, active compounds read low 0.936 | locus YPR025C, strain CCL1, active compounds read low 0.935 | locus YPR106W, strain ISR1, active compounds read low 0.97 | locus YPR111W, strain DBF20, active compounds read low 0.955 | strain NNK1, active compounds read low 0.963 | strain TSCII, active compounds read low 0.908
active: locus YDR477W, strain SNF1, active compounds read low 0.65 | locus YER123W, strain YCK3, active compounds read low 0.592 | locus YFL009W, strain cdc4, active compounds read low 0.883 | locus YFR019W, strain FAB1, active compounds read low 0.737 | locus YGR092W, strain DBF2, active compounds read low 0.332 | locus YHR030C, strain SLT2, active compounds read low 0.613 | locus YHR079C, strain IRE1, active compounds read low 0.476 | locus YHR205W, strain SCH9, active compounds read low 0.527 | locus YJL157C, strain FAR1, active compounds read low 0.638 | locus YJR066W, strain TOR1 (second series), active compounds read low 0.227 | locus YKL067W, strain YNK1, active compounds read low 0.714 | locus YLR113W, strain HOG1, active compounds read low 0.461 | locus YLR133W, strain CKI1, active compounds read low 0.724 | locus YLR403W, strain SFP1, active compounds read low 0.566 | locus YNL020C, strain ARK1, active compounds read low 0.697 | locus YNL307C, strain MCK1 (second series), active compounds read low 0.601 | locus YOR061W, strain CKA2, active compounds read low 0.662 | locus YOR231W, strain MKK1, active compounds read low 0.486 | locus YPL031C, strain PHO85, active compounds read low 0.619 | locus YPL153C, strain RAD53, active compounds read low 0.551 | locus YPL256C, strain CLN2, active compounds read low 0.634
